# Dicer processing: inhibitors of human Dicer processing of pre-microRNA | 6% of 47,000 active | cat-ELCCA pre-miR-21 Dicer processing, chemiluminescence; active compounds read high | z-score at 25 µM | Q9UPY3; in the data active means z-score above about 3, passing the limit was not always enough;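 further: plate controls were vehicle for no effect and no enzyme for full effect; higher signal means more uncleaved substrate so more Dicer inhibition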
# An asterisk follows results filed as active. Only a selection was taken, and hits are over-represented in it overall.
SMILES,Dicer processing
O=C(Nc1nc2ccccc2c(=O)s1)c1ccccc1,1
CC[C@H]1OC(=O)C[C@@H](O)[C@H](C)[C@@H](O[C@@H]2O[C@H](C)[C@@H](O[C@H]3CC(C)(O)[C@@H](O)[C@H](C)O3)[C@H](N(C)C)[C@H]2O)[C@@H](CC=O)C[C@@H](C)C(=O)/C=C/C(C)=C/[C@@H]1CO[C@@H]1O[C@H](C)[C@@H](O)[C@@H](OC)[C@H]1OC (stereo not given in full),0.08
COc1cc(C2Oc3ccccc3C3CC(c4ccccc4)=NN32)ccc1OC(C)=O (stereo not given),4.5*
COC(=O)c1cc(/C=C(\C#N)S(C)(=O)=O)cn1-c1ccc(Cl)cc1,1.2
O=S(=O)(Oc1ccccc1)c1ccc2c(c1)Cc1cc(S(=O)(=O)Oc3ccccc3)ccc1-2,-0.91
COc1ccc(CN2C(=O)c3oc4ccc(C)cc4c(=O)c3C2c2ccc(O)c(OC)c2)cc1 (stereo not given),-0.31
CCOC(=O)c1nnn(-c2nonc2N)c1CN(CC)c1ccccc1,5.1*
O=C(Cn1c(NCCO)nc2ccccc21)c1ccco1,-0.78
CCOC(=O)CSc1nc(SCC(=O)OCC)c2c3c(sc2n1)CCC3,2.9
O=C(NCC1CC1)c1ccccc1NS(=O)(=O)c1cc(Cl)c(Oc2ccc([N+](=O)[O-])cc2Cl)c(Cl)c1,3.3*
Cc1ccc(S(=O)(=O)Nc2cc(Cl)c3oc(=O)sc3c2)c(C)c1,12*
CCOC(=O)C1=C(C)N(c2ccc(Br)cc2)C(=O)C1,3.8*
Cc1ccc(C(=O)/C=C/Sc2nc3ccc(C)cc3[nH]2)cc1,1.1
CC(C)(C)c1cs/c(=N/c2ccccn2)n1-c1cccc(C(F)(F)F)c1,16
FC(F)(F)c1ccc(-c2nc(=S)[nH][nH]2)cc1,-0.04
O=C1c2ccccc2C(=O)C1(c1ccccc1)[N+](=O)[O-],3.1*
O=C(O)c1cc2cc(OCc3ccccc3)ccc2[nH]1,-0.97
Cc1ccc(C(=O)CC2(O)C(=O)N(CCc3ccccc3)c3ccc(Cl)cc32)o1 (stereo not given),5.2*
O=C(O)c1ccc(NC2SC(=O)N(c3ccccc3)C2=O)cc1 (stereo not given),-0.52
CC1(C)CC(=O)c2c(oc3ccc(NS(=O)(=O)c4ccc(Cl)cc4)cc23)C1,2
Clc1ccc(/C=N/Nc2nc3c(Cl)cc(Cl)cc3s2)cc1,-0.37
COc1ccc(C(CC(=O)c2cccs2)Sc2ccccc2N)c(Cl)c1OC (stereo not given),-2.9
Cc1cccc(NC(c2cccc(O)c2)c2ccc3ccc(C)nc3c2O)n1 (stereo not given),0.83
COc1ccc(O)c(C2=NN3C(C2)c2cc(Br)ccc2OC3c2ccsc2)c1 (stereo not given),1.4
CCCC1=NN(C(=O)c2ccc(Cl)cc2)C(=O)C1Cc1c(F)cccc1Cl (stereo not given),7.9
SMILES,Dicer processing
O=C(CCc1nc2ccccc2[nH]c1=O)OCc1ccc(Br)cc1,1.6
Cn1c(=O)c2c(ncn2CC(O)CN2CCCCC2)n(C)c1=O (stereo not given),2.3
CC1(C)Cc2c(c(-c3ccco3)nc3sc4c(NC5CCCCC5)ncnc4c23)CO1,2
Cc1oc2cc(O)ccc2c(=O)c1-c1nc2ccccc2n1C,1
CCOC(=O)CC(=O)CSc1nc(N)c2c3c(sc2n1)CCCC3,5.5*
O=C(O)c1cc([N+](=O)[O-])ccc1Sc1ccc([N+](=O)[O-])cc1C(=O)O,-0.05
COc1ccc(Cl)cc1NC(=O)Nc1sccc1-c1nc2ccccc2s1,5.1*
CC12CCC(C1)C(C)(C)C2NS(=O)(=O)c1cc(Cl)c(Cl)cc1Cl (stereo not given),-0.29
Oc1ccc(Cl)cc1C1=NN2C(C1)c1ccccc1OC2c1cccnc1 (stereo not given),0.4
CCCCCCCC1CC/C(=C/c2ccc(C#N)cc2)C1=O (stereo not given),-2.1
CCc1ccc(-c2cc(O)cc3sc(=O)oc23)cc1,1.9
COC(=O)CSC1=C(C#N)C(=O)NC(c2ccc(OC)c(OC)c2)S1 (stereo not given),1.3
C(=N\Nc1ncnc2sc(-c3ccccc3)cc12)/c1ccncc1,2.8
Cc1nnc(SCC2=NN(c3nc4ccccc4[nH]3)C(=O)C2)s1,3.2*
O=c1ccc([N+](=O)[O-])cn1C1CCCCO1 (stereo not given),0.99
CC1(C)CC(=O)C2=C(C1)c1c(ccc3ccccc13)NC2c1ccc(O)c(O)c1 (stereo not given),13*
CCOC(=O)N/N=C(\CC)c1ccccc1,0.06
O=C(COc1ccc(F)cc1)N(Cc1cccs1)C1CCS(=O)(=O)C1 (stereo not given),1.4
CCSc1sc(CC)cc1C1C(C(=O)Nc2cccnc2)=C(C)NC2=C1C(=O)CC(C)(C)C2 (stereo not given),1.6
C=CCn1c(Sc2c3c(c(C#N)c4nc5ccccc5n24)CCCC3)nnc1-c1ccccc1,-0.95
Cc1ccc(-c2cc3nc(-c4ccncc4)cc(C(F)(F)F)n3n2)cc1,-0.26
CC(C)c1nc2sc3c(NCCO)ncnc3c2c2c1CCCC2,0.8
O=C(Nc1nnc(C(F)(F)F)s1)c1c(F)cccc1F,-0.09
COc1ccc(-c2noc(-c3cccc(OC)c3OC)n2)cc1,4.1*
Cc1nnc(N2C(=O)C(O)=C(C(=O)c3cccs3)C2c2ccc(Cl)cc2)s1 (stereo not given),0.95
SMILES,Dicer processing
Cn1c(CSc2ccnc3cc(Cl)ccc23)nnc1SCC(=O)N1CCN(c2ccccc2)CC1,1.1
CCOC(=O)CS/C(Nc1ccccc1C(F)(F)F)=C(/C#N)C(=O)OCC,-0.32
C=CCSc1n[nH]c(=O)n1C1CCCCC1,-1.1
COCc1nc(-c2ccccn2)[nH]c(=O)c1CC1CC1,0.08
CCCCCCSC1=C(C#N)C(c2ccccc2C)C(C(=O)OC)C(=O)N1 (stereo not given),-2.5
Cc1cc(C)n2nc(C(C)(C)C)c(Br)c2n1,0.1
COC(=O)C1=C(C)NC2=C(C(=O)CC(C)(C)C2)C1c1ccc(O)c(OC)c1 (stereo not given),-1.2
c1cncc(-c2nc3ccc(Oc4ccc5nc(-c6cccnc6)[nH]c5c4)cc3[nH]2)c1,0.1
CC1(C)NC(=O)N(CC(O)COc2ccc(Br)cc2)C1=O (stereo not given),3.1*
CCCCn1c(C)cc(=S)cc1C,4.5*
Cc1ccc(-c2cn3c4ccccc4nc3n2CCCO)cc1,1.3
Cc1nnc(Nc2ccc(Cl)cc2)s1,2.8
CCN(CC)c1ccc(NC(=O)c2cnn3c(C(F)F)cc(C)nc23)cc1,0.47
CCSCCOC(=O)C1=C(C)NC2=C(C(=O)CC(c3cccs3)C2)C1c1ccc2c(c1)OCO2 (stereo not given),0.75
O=c1onc(-c2ccccc2)n1-c1cccc(Cl)c1,0.68
Cn1c(=O)n(CC(=O)O)c(=O)c2c1nc1n2CCCN1c1ccc(F)cc1,0.5
Cn1cncc1S(=O)(=O)/C(C#N)=C/c1ccccc1Sc1ccc(Cl)cc1,-1.5
O=C(NCc1ccco1)Oc1ccccc1,1.2
O=S(=O)(Nc1ccc(F)c(F)c1)c1ccc2c(c1)OCCO2,-0.32
COc1ccc2c(c1)-c1c(sn(-c3cc(C)ccc3O)c1=S)C(C)(C)N2,1.9
CC1(C)CC(=O)C2=C(C1)Nc1nc(-c3cccc(Cl)c3)nn1C2c1ccc(F)cc1 (stereo not given),0.74
CCOC(=O)c1c(NC(=O)c2ccncc2)sc2c1CCC(C(C)(C)C)C2 (stereo not given),1.5
CN1C(=O)c2cccc3c(S(=O)(=O)NCC(=O)O)ccc1c23,3.1*
CCCN1C(=O)C(O)(CC(=O)c2ccc3c(c2)OCO3)c2cc(Br)ccc21 (stereo not given),2.8
CCOC(=O)c1c(NC(=O)COc2ccccc2Br)sc2c1CCC2,0.53
SMILES,Dicer processing
c1csc(C2CC3(CS2)Nc2ccccc2S3)c1 (stereo not given),59
O=C(O)c1ccccc1S(=O)(=O)c1ccccc1C(=O)O,-0.67
O=C(CCCSc1nc(-c2ccco2)cc(C(F)(F)F)n1)NC1CCCCC1,-0.99
Cc1ccc(-c2nc(NC(=O)CCC(=O)O)sc2C)cc1Cl,-0.58
CN(C)/C=C(\C(=O)c1cccc(C(F)(F)F)c1)c1nnnn1-c1ccccc1,-1.7
CCOC(=O)c1cc2ccccc2c(=O)s1,0.03
Cc1cc(C)cc(NC(=O)Nc2cc(C(C)(C)C)nn2C)c1,-1.1
COC(=O)c1csc(S(=O)(=O)NC2CCCCNC2=O)c1OC (stereo not given),4*
CCCOC(=O)C1=C(C)NC2=C(C(=O)CC(C)(C)C2)C1c1cccnc1 (stereo not given),0.87
Cc1ccc(NS(=O)(=O)c2cccs2)cc1,0.16

# Screening data from PubChem BioAssay.
